Reference: PubChem BioAssay (Tox21)
Several values for one entry are separate records, joined by “and”; a condition that tells them apart may be missing. Equal values may be shown once. Records with an inconclusive call do not appear. Where a structure was tested more than once in an assay, its records may differ in their call. Activity calls are given as the source filed them. Unless noted, calls come from the whole dose curve.

Experiments:
[1] = qHTS assay to identify small molecule agonists of the sonic hedgehog signaling (Shh) pathway (AID 1259368);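 note: NIH/3T3-derived 3T3Gli1-Luc cells carrying a stable Gli1-driven firefly luciferase reporter; series mostly up to about 92 µM; nearly all actives have a fitted effect of over 15% in size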
How it was run: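 NIH/3T3-derived 3T3Gli1-Luc cells with stably integrated Gli1-driven firefly luciferase, 2,000 cells/well, compounds added after 4 hr. Incubated 24 hr at 37C, 5% CO2; luminescence read after 30 min with luciferase reagent at room temperature.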

[2] = qHTS assay to identify small molecule antagonists of the sonic hedgehog signaling (Shh) pathway (AID 1259369); note: nearly all actives have a fitted effect of over 45% in size; note: potency is the fitted concentration of half-maximal effect
How it was run: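 NIH/3T3-derived Gli1-Luc reporter cells plated 4 h, dosed with compound, then stimulated with conditioned medium for 24 h at 37 C. Firefly luciferase luminescence read after 30 min with detection reagent at room temperature.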

[3] = biological target: Estrogen receptor beta (Homo sapiens) (UniProt Q92731); test: qHTS assay to identify small molecule agonists of the estrogen receptor beta (ER-beta) signaling pathway (AID 1259377; active = well fitted activation curve with a large enough effect in the signal ratio in the repeat runs, not every such curve was filed as active; the % refers to the signal ratio; note: potency is the fitted concentration of half-maximal effect)
How it was run: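 Beta-lactamase reporter readout: fluorescence of LiveBLAzer B/G FRET substrate after 2 h at room temperature, following 16 h compound treatment of ER-beta-UAS-bla HEK293T cells at 37C in 2% charcoal-stripped FBS medium.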

[4] = biological target: Estrogen receptor beta (Homo sapiens) (UniProt Q92731); test: qHTS assay to identify small molecule antagonists of the estrogen receptor beta (ER-beta) signaling pathway (AID 1259378; active = well fitted inhibition curve with a large enough effect in the signal ratio in the repeat runs, not every such curve was filed as active; the % refers to the signal ratio)
How it was run: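 Antagonist mode: compounds added to beta-lactamase reporter HEK293T ER-beta-UAS cells stimulated with E2 (1nM final), 16 hr at 37C. LiveBLAzer B/G FRET substrate, 2 hours room temperature, fluorescence read-out.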

[5] = qHTS assay to identify small molecule agonists of the androgen receptor (AR) signaling pathway in the presence of an antagonist - cell viability counter screen (AID 1259379; active = well fitted curve in the direction sought with a large enough effect in the repeat runs; an effect the other way counts as inactive or inconclusive; note: nearly all actives have a fitted effect of over 25% in size; note: potency is the fitted concentration of half-maximal effect)
How it was run: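 MDA-kb2 cells (MMTV-luciferase, AR/GR), 3,000/well, 5 h attachment, then 3.0 µM nilutamide (final) and compounds at 15 concentrations. Viability by CellTiter-Fluor fluorescence after 16 h at 37 °C, 0% CO2, in the reporter wells.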

[6] = qHTS assay to identify small molecule agonists of the estrogen receptor beta (ER-beta) signaling pathway - cell viability counter screen (AID 1259380; active = well fitted curve in the direction sought with a large enough effect in the repeat runs; an effect the other way counts as inactive or inconclusive; note: nearly all actives have a fitted effect of over 30% in size; note: potency is the fitted concentration of half-maximal effect)
How it was run: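 ER-beta-UAS-bla HEK293T cells in medium with 2% charcoal-stripped FBS, pre-incubated 6 hr, then treated 16 hr at 37C. Cytotoxicity read in the same wells by CellTiter-Glo luminescence after 30 min at room temperature.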

[7] = qHTS assay to identify small molecule antagonists of the estrogen receptor beta (ER-beta) signaling pathway - cell viability counter screen (AID 1259382; active = well fitted curve in the direction sought with a large enough effect in the repeat runs; an effect the other way counts as inactive or inconclusive; note: nearly all actives have a fitted effect of over 55% in size; note: potency is the fitted concentration of half-maximal effect)
How it was run: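 ER-beta-UAS-bla HEK293T cells in 2% charcoal-stripped FBS medium, treated with compound plus 1 nM 17-beta-estradiol for 16 h at 37C. Viability read by CellTiter-Glo luminescence after 30 min at room temperature in the same wells.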

[8] = qHTS assay to identify small molecule agonists or antagonists of the thyroid stimulating hormone receptor (TSHR) signaling pathway - wild type cell line counter screen (AID 1259384)
How it was run: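 Counter screen in untransfected Hek293: compounds (15-point titration, triplicate) plus phosphodiesterase inhibitor Ro20-1724 added after 18 h plating; 30 min RT. Intracellular cAMP via competitive d2/cryptate immunoassay, 1 h incubation.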

[9] = biological target: Thyrotropin receptor (Homo sapiens) (UniProt P16473); test: qHTS assay to identify small molecule antagonists of the thyroid stimulating hormone receptor (TSHR) signaling pathway (AID 1259385); note: nearly all actives have a fitted effect of over 20% in size
How it was run: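 Antagonist mode: compound-treated TSHR-expressing HEK293 cells were stimulated with 1.5 ng/mL TSH (final) in presence of Ro20-1724 for 30 min at RT. HTRF cAMP detection after 1 h; each compound tested at 15 concentrations, triplicate.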

[10] = qHTS assay to identify small molecule agonists of the estrogen receptor alpha (ER-alpha) signaling pathway in the presence of an antagonist - cell viability counter screen (AID 1259386; active = well fitted curve in the direction sought with a large enough effect in the repeat runs; an effect the other way counts as inactive or inconclusive;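 note: cells exposed to compounds for 22 h at 37 °C before the viability read; nearly all actives have a fitted effect of over 30% in size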; note: potency is the fitted concentration of half-maximal effect)
How it was run: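 Cell viability in VM7Luc4E2 cells (endogenous full-length ER-alpha) measured by CellTiter-Fluor fluorescence in the same wells as the luciferase screen. Cells pre-cultured 5 days in charcoal-stripped serum, then treated 22 h with compounds at 15 concentrations plus 10.0nM ICI-182,780.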

[11] = biological target: Progesterone receptor (Homo sapiens) (UniProt P06401); test: qHTS assay to identify small molecule agonists of the progesterone receptor (PR) signaling pathway (AID 1346784); note: nearly all actives have a fitted effect of over 30% in size
How it was run: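 HEK 293T PR-UAS-bla reporter cells, 2% charcoal-stripped FBS; 6 hr settle at 37C/5% CO2, compound (DMSO) 16 hr, LiveBLAzer B/G FRET substrate 2 hr RT, fluorescence intensity read.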

[12] = biological target: Progesterone receptor (Homo sapiens) (UniProt P06401); test: qHTS assay to identify small molecule antagonists of the progesterone receptor (PR) signaling pathway (AID 1346795; active = well fitted inhibition curve with a large enough effect in the signal ratio in the repeat runs, not every such curve was filed as active; the % refers to the signal ratio; note: potency is the fitted concentration of half-maximal effect)
How it was run: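 Beta-lactamase reporter, HEK293T PR-UAS-bla line; 2% charcoal-stripped FBS; 6 hr pre-incubation, 37C/5% CO2. Compound + R5020 1 nM final, 16 hr. LiveBLAzer B/G FRET substrate, 2 hr RT; fluorescence intensity read.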

[13] = qHTS assay to identify small molecule antagonists of the progesterone receptor (PR) signaling pathway - cell viability counter screen (AID 1346798; active = well fitted curve in the direction sought with a large enough effect in the repeat runs; an effect the other way counts as inactive or inconclusive; note: series mostly up to about 92 µM; nearly all actives have a fitted effect of over 50% in size)
How it was run: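 Luminescence readout (CellTiter-Glo, 30 min, RT) of viability in PR-UAS-bla HEK293T cells exposed to compound and R5020 agonist for 16 hr at 37C, 5% CO2; run in the same wells as the beta-lactamase reporter read.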

[14] = qHTS assay to identify small molecule agonists of the progesterone receptor (PR) signaling pathway - cell viability counter screen (AID 1346799); note: nearly all actives have a fitted effect of over 45% in size; note: potency is the fitted concentration of half-maximal effect
How it was run: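 HEK293T PR-UAS-bla, 3,000 cells/well, 2% charcoal-stripped FBS; 6 h settle, compound 16 h at 37C/5% CO2; LiveBLAzer 2 h RT, then CellTiter-Glo 30 min RT, luminescence read.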

[15] = qHTS assay to identify small molecule antagonists of the TGF-beta/Smad signaling pathway - cell viability counter screen (AID 1346824; active = well fitted curve in the direction sought with a large enough effect in the repeat runs; an effect the other way counts as inactive or inconclusive; note: nearly all actives have a fitted effect of over 50% in size)
How it was run: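 Cytotoxicity counter-screen run in the same wells as the beta-lactamase Smad reporter read: CellTiter-Glo luminescence after 30 min at room temperature. HEK 293T SBE-bla cells had 5 hr compound exposure at 37 C with TGF-beta1 (0.25 ng/mL stock).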

[16] = qHTS assay to identify small molecule agonists of the TGF-beta/Smad signaling pathway - cell viability counter screen (AID 1346829; active = well fitted curve in the direction sought with a large enough effect in the repeat runs; an effect the other way counts as inactive or inconclusive; note: top concentration of the series differs between compounds; nearly all actives have a fitted effect of over 45% in size)
How it was run: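 Here the cytotoxicity of library compounds is measured in SBE-bla HEK 293T cells treated for 5 hr, using CellTiter-Glo added to wells already read for the beta-lactamase reporter.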

[17] = qHTS assay to identify small molecule agonists of the TGF-beta/Smad signaling pathway (AID 1346859; active = well fitted activation curve with a large enough effect in the signal ratio in the repeat runs, not every such curve was filed as active; the % refers to the signal ratio; note: series mostly up to about 77 µM)
How it was run: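 Read-out: fluorescence at 460 and 530 nm (405 nm excitation) after a 2 hr room-temperature incubation with beta-lactamase FRET substrate. SBE-bla HEK 293T cells had been treated with test compounds for 5 hr at 37 C.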

[18] = biological target: Thyrotropin-releasing hormone receptor (Homo sapiens) (UniProt P34981); test: qHTS assay to identify small molecule antagonists of the thyrotropin-releasing hormone receptor (TRHR) signaling pathway (AID 1346877; active = well fitted inhibition curve with a large enough effect in the repeat runs, not every such curve was filed as active; note: series mostly up to about 51 µM)
How it was run: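 TRHR-expressing HEK293 cells loaded with calcium dye for 2 h at 37 C; compounds pre-incubated 5 min at room temperature before TRH challenge at 1 nM final. Intracellular calcium fluorescence read kinetically for 3 min; 15 concentrations in triplicate.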

[19] = biological target: Estrogen receptor (Homo sapiens) (UniProt P03372); test: qHTS assay to identify small molecule agonists of the estrogen receptor alpha (ER-alpha) signaling pathway in the presence of an antagonist (AID 1259383); note: nearly all actives have a fitted effect of over 15% in size; note: potency is the fitted concentration of half-maximal effect; for activation: top concentration of the series differs between compounds
How it was run: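 VM7Luc4E2 cells express endogenous full-length ER-alpha with an ERE-luciferase reporter and were hormone-deprived for 5 days. Compounds at 15 concentrations were added with 10.0nM ICI-182,780 for 22hr at 37C. Luminescence was read with ONE-Glo.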

[20] = biological target: Androgen receptor (Homo sapiens) (UniProt P10275); test: qHTS assay to identify small molecule agonists of the androgen receptor (AR) signaling pathway in the presence of an antagonist (AID 1259381); note: nearly all actives have a fitted effect of over 15% in size
How it was run: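 MDA-kb2 cells carrying MMTV-luciferase (AR/GR responsive), 3,000 cells/well, co-treated with 3.0 uM nilutamide final. Compounds at 15 concentrations, 16 hr at 37C without CO2. Luciferase luminescence read after 30 min with ONE-Glo.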

Measured: Potency

Sequence of Progesterone receptor (Homo sapiens) (P06401 whole entry, looked up): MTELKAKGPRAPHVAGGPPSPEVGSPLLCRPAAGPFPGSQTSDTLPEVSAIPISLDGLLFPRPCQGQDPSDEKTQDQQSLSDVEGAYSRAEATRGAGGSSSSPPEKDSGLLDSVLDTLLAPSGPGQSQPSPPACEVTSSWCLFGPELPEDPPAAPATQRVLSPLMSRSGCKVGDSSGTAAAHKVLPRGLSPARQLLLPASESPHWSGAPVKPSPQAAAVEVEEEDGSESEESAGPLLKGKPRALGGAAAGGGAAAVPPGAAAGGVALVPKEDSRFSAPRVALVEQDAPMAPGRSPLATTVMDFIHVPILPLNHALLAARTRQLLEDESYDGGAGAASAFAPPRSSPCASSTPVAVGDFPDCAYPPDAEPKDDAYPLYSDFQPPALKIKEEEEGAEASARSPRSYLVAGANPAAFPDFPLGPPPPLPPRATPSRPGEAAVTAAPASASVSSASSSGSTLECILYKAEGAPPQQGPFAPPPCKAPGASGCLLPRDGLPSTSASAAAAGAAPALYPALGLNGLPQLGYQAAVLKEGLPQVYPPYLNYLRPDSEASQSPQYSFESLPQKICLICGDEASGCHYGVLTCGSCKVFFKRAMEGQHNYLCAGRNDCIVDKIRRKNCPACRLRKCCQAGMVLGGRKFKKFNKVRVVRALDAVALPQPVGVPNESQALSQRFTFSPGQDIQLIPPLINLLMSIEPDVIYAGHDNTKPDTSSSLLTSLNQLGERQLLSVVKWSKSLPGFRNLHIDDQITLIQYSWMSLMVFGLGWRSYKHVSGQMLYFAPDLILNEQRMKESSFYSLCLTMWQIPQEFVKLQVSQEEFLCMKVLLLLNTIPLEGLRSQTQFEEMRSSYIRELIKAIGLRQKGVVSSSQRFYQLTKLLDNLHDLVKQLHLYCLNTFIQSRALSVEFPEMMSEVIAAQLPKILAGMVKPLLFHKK
Sequence of Estrogen receptor (Homo sapiens) (P03372 whole entry, looked up): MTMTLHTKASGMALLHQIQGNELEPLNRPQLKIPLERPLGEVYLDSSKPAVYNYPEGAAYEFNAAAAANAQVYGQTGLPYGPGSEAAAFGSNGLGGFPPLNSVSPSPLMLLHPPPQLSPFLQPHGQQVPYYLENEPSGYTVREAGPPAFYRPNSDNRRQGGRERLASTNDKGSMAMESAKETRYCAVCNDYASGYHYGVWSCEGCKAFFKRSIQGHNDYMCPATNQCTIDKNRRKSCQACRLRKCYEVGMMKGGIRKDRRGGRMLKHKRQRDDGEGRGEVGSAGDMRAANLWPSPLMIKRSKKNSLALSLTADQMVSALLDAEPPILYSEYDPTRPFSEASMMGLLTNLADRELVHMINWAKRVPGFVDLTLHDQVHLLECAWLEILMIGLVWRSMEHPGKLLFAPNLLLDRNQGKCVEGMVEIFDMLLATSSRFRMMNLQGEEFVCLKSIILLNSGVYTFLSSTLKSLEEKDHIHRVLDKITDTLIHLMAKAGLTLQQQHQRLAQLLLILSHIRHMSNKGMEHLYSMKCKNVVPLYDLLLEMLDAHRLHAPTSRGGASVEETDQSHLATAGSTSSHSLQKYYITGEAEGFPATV
Sequence of Thyrotropin receptor (Homo sapiens) (P16473 whole entry, looked up): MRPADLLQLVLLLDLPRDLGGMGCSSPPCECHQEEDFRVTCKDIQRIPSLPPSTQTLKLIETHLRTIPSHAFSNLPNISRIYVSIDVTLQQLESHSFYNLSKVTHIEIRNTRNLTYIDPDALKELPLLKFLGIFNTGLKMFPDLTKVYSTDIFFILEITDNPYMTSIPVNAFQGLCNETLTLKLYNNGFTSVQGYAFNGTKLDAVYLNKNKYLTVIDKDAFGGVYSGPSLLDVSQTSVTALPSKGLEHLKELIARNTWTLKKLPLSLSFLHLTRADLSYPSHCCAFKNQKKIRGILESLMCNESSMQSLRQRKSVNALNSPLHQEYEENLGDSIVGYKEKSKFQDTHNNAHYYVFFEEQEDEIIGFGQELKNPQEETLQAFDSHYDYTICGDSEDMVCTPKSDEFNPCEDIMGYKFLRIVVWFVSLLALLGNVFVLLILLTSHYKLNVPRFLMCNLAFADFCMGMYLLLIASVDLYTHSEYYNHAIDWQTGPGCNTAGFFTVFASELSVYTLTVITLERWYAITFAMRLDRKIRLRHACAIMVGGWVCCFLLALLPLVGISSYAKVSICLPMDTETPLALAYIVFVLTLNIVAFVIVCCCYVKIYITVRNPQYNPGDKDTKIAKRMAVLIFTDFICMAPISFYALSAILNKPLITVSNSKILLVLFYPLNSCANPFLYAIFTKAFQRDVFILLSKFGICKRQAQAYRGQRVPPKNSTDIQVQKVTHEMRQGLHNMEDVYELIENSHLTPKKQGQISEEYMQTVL
Sequence of Thyrotropin-releasing hormone receptor (Homo sapiens) (P34981 whole entry, looked up): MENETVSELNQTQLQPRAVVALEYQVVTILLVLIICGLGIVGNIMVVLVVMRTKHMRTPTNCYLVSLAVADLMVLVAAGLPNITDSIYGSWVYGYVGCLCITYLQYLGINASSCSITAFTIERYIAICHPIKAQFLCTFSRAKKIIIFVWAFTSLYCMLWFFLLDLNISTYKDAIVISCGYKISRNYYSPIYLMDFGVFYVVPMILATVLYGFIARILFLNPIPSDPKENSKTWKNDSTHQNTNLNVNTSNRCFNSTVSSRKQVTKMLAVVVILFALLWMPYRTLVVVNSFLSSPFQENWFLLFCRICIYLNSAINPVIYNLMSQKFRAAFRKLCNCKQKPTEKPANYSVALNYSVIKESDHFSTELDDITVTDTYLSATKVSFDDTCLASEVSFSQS
Sequence of Androgen receptor (Homo sapiens) (P10275 whole entry, looked up): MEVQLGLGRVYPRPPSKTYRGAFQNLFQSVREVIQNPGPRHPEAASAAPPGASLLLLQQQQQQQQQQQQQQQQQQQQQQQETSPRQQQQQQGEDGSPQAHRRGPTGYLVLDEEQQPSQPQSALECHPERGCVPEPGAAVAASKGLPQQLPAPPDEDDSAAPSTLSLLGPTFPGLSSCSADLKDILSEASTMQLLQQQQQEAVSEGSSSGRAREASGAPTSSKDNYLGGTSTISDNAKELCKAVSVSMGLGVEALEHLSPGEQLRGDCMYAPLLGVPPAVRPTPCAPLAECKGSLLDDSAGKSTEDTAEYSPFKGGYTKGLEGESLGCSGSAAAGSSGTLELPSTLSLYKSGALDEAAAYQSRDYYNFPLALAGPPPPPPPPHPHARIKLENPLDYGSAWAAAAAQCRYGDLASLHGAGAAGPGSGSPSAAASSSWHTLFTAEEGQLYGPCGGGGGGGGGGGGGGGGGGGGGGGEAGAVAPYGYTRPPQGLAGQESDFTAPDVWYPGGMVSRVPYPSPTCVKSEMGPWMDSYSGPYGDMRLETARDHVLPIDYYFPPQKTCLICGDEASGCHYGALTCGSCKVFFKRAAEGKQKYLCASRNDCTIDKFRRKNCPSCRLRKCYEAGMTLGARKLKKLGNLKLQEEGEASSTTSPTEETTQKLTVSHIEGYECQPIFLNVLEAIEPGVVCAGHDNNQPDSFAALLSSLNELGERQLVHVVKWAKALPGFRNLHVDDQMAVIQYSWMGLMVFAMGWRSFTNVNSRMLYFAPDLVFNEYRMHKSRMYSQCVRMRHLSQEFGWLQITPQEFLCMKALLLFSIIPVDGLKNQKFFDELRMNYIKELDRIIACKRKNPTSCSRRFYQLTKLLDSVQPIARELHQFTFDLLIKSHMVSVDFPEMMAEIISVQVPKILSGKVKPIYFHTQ
Sequence of Estrogen receptor beta (Homo sapiens) (Q92731 whole entry, looked up): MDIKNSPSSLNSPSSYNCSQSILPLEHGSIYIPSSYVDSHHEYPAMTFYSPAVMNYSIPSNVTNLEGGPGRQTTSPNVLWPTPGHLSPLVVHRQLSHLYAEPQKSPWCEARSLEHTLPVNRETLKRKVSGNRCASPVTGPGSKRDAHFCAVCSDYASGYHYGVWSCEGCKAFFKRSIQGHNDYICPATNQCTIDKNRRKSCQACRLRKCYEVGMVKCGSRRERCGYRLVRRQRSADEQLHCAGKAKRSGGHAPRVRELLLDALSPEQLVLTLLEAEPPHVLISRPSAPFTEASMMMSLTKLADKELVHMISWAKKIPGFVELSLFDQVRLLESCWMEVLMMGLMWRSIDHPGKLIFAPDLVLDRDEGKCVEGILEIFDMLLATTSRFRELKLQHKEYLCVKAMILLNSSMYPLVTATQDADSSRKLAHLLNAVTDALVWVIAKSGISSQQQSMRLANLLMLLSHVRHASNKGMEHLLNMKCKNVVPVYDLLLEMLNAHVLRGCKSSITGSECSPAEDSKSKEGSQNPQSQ

NC(=O)NNc1ccccc1
inactive: [1] | [2] | [3] | [4] | [5] | [6] | [7] | [8] | [9] | [10] | [11] | [12] | [13] | [14] | [15] | [16] | [17] | [18]

Nc1c(S(=O)(=O)O)cc(Br)c2c1C(=O)c1ccccc1C2=O
active: [5] 27.3 µM | [10] 30.6 µM
inactive: [1] | [2] | [3] | [4] | [6] | [19] | [8] | [9] | [11] | [12] | [13] | [14] | [15] | [16] | [17] | [18]

Cc1ccc(C)c(C)c1
inactive: [1] | [2] | [3] | [4] | [5] | [6] | [20] | [7] | [19] | [8] | [9] | [10] | [11] | [12] | [13] | [14] | [15] | [16] | [17] | [18]

Oc1ccc(OCc2ccccc2)cc1
15 µM (active) and inactive: [19]
inactive: [1] | [2] | [3] | [5] | [6] | [20] | [8] | [9] | [10] | [11] | [13] | [14] | [15] | [16] | [17] | [18]
active: [12] 18.9 µM

CN(C)c1cccc(O)c1
inactive: [1] | [2] | [3] | [4] | [5] | [6] | [7] | [8] | [9] | [10] | [11] | [12] | [13] | [14] | [15] | [16] | [17] | [18]

CCCCC(CC)C(=O)OCCOCCOCCOC(=O)C(CC)CCCC (centres undefined)
inactive: [1] | [2] | [3] | [4] | [5] | [6] | [20] | [7] | [19] | [8] | [9] | [10] | [11] | [12] | [13] | [14] | [15] | [16] | [17] | [18]

C=C(C)C(=O)OCCC[Si](OC)(OC)OC
inactive: [1] | [2] | [3] | [4] | [5] | [6] | [19] | [8] | [9] | [10] | [11] | [12] | [13] | [14] | [15] | [16] | [17] | [18]

CCc1ccc(O)cc1
inactive: [1] | [2] | [3] | [4] | [5] | [6] | [20] | [7] | [8] | [9] | [10] | [11] | [12] | [13] | [14] | [15] | [16] | [17]

O=S(=O)(O)CCS
inactive: [1] | [2] | [3] | [4] | [5] | [6] | [19] | [8] | [9] | [10] | [11] | [12] | [13] | [14] | [15] | [16] | [17] | [18]

Nc1cc(-c2ccncc2)c[nH]c1=O
inactive: [1] | [2] | [3] | [5] | [6] | [20] | [19] | [8] | [10] | [11] | [12] | [13] | [14] | [15] | [16] | [17] | [18]

NCCNCCNCCNCCN
inactive: [1] | [2] | [3] | [5] | [6] | [20] | [8] | [9] | [10] | [11] | [12] | [13] | [14] | [15] | [16] | [17]

O=C(c1ccc(O)cc1)c1ccc(O)cc1O
inactive: [1] | [5] | [6] | [7] | [8] | [9] | [10] | [11] | [15] | [16] | [17] | [18]
active: [2] 55 µM | [3] 13.8 µM and 12.2 µM | [19] 15.5 µM and 13.7 µM | [12] 19.5 µM

CC1=CC[C@H]2C[C@@H]1C2(C)C
inactive: [1] | [2] | [3] | [5] | [6] | [7] | [19] | [8] | [9] | [10] | [11] | [12] | [13] | [14] | [15] | [16] | [17] | [18]

CNC[C@H](O)[C@@H](O)[C@H](O)[C@H](O)CO
inactive: [1] | [2] | [3] | [5] | [6] | [8] | [9] | [10] | [11] | [12] | [13] | [14] | [15] | [16] | [17] | [18]

COC(=O)c1ccc(C(=O)OC)cc1
19.6 µM (active) and inactive: [7]
6.19 µM (active) and inactive: [6]
inactive: [1] | [3] | [5] | [19] | [8] | [9] | [10] | [15] | [16] | [17] | [18]
17.5 µM (active) and inactive: [14]
982 nM (active) and inactive: [2]
